Screening results deposited in PubChem BioAssay by several laboratories.
Compounds with a hit are over-represented: about 4.7% of the library has one in this group of screens.
TIM10 inh: TIM10 yeast growth inhibition; S. cerevisiae TIM10 strain growth, BacTiter-Glo luminescence, 24 h; inhibition, % at 10 µM; 330,000 compounds, 1.4% hits;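 active means inhibition of 40% or more at the single tested concentration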;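 further: wild-type TIM10 isogenic control strain grown at permissive 25 °C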
PfHsp90 yeast 2: reduces growth (ATP signal) of yeast expressing P. falciparum Hsp90. S. cerevisiae expressing PfHsp90, BacTiter-Glo ATP, 48 h; yeast lacking PDR1 and PDR3 efflux regulators. inhibition, % at 9.4 µM. 310,000 compounds, 0.32% hits. AID 504621;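 active means every replicate shows inhibition above about 80%, whatever the replicate mean, limit read from the data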
tim23-1 inh: growth inhibitors of tim23-1 mutant yeast; S. cerevisiae tim23-1 growth, BacTiter-Glo luminescence, 24 h; inhibition, % at 20 µM; 330,000 compounds, 1.3% hits; AID 463212;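 active means growth inhibition of the mutant yeast at or above 50%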;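 further: temperature-sensitive mutant grown at 25 °C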
SKKanGAS inh: SKKanGAS growth inhibition | AID 1662 | 300,000 compounds, 1.3% hits | inhibition, % at 7.5 µM | S. pyogenes SKKanGAS, kanamycin growth, BacTiter-Glo, 6 h;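 active means mean replicate score, as percent of positive control median, at least 50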;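 further: strain carries kanamycin resistance gene driven by streptokinase promoter and grows in 40 µg/ml kanamycin; loss of luminescence reflects streptokinase promoter inhibition or plain growth inhibition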
ATG4B inhibitor: blocks human ATG4B protease cleavage of LC3 substrate | Q9Y4P1 | ATG4B cleavage of LC3-PLA2, NBD-HPC fluorescence, 1 h | inhibition, % at 8.33 µM | 340,000 compounds, 0.51% hits; in the data active means inhibition above about 40%
Target sequence (Q9Y4P1 whole entry, looked up): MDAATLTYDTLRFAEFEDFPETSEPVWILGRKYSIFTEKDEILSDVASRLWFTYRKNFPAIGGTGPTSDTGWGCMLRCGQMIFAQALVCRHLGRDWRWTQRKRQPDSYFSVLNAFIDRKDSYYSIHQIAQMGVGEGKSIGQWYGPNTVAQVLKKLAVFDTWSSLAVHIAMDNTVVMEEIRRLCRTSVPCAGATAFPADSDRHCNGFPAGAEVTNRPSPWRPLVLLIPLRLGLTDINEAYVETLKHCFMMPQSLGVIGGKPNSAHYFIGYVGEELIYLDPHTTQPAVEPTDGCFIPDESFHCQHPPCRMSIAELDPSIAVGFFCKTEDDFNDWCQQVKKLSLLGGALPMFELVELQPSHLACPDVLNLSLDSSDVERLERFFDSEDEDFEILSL
tim10-1 inh: tim10-1 yeast growth inhibition | S. cerevisiae tim10-1 ts strain growth, BacTiter-Glo, 24 h | inhibition, % at 20 µM | 330,000 compounds, 2.2% hits | AID 463190;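 active means inhibition of at least 40%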;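 further: mutant grown at 25 °C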
tim10-1 confirm: tim10-1 yeast growth inhibition, confirmed | shares compounds with tim10-1 inh | inhibition, % at 20 µM | 7,400 compounds, 56% hits | S. cerevisiae tim10-1 ts strain growth, BacTiter-Glo, 24 h;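 active means inhibition of yeast growth at or above a set limit in either of two repeat tests at 20 µM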;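 further: tim10-1 mutant grown at permissive 25 °C to find synthetic lethal compounds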
Large screens that a line does not name were inactive (follow-up assays come after a bar, where shown); ! = repeats disagree.

O=C1Nc2ccc(Br)cc2C1(O)c1ccccc1 (stereo not given)	none
CC[C@@H](C)[C@H](NC(=O)OC(C)(C)C)c1nnc(S(=O)(=O)Cc2cc(C)ccc2C)o1	PfHsp90 yeast 2 106, SKKanGAS inh 52, tim10-1 inh 52 | tim10-1 confirm 57
CC(C)(C)c1ccc(C(=O)c2cn[nH]c2-c2ccccc2O)cc1	tim10-1 inh 44.8 | tim10-1 confirm 35.0
CCn1cc(Br)c(C(=O)Nc2ccc(C(=O)OC(C)C)cc2)n1	tim10-1 inh 41.1 | tim10-1 confirm 33.5
O=C(CSc1nnc(CCc2ccccc2)n1-c1ccc(Cl)cc1)NCc1ccccc1	tim10-1 inh 43.0 | tim10-1 confirm inactive
O=C1CC(c2ccc3c(c2)OCO3)c2cc3c(cc2N1)OCO3 (stereo not given)	none
CC(C)(C)c1ccc(C(=O)NCCN2CCOCC2)cc1	none
Oc1[nH]c(=S)sc1C=C1N=c2ccccc2=N1	none
CC(=O)Nc1cc(C(F)(F)F)ccc1OCCOc1ccccc1	tim10-1 inh 46.8 | tim10-1 confirm inactive
COc1ccc(N2CCC(CNC(=O)Nc3ccccc3)C2)cc1 (stereo not given)	tim10-1 inh 41 | tim10-1 confirm 33
COc1ccc(S(=O)(=O)NCc2c(-c3ccccc3)noc2C)c(OC)c1	none
N#C/C(=C\c1ccc(-c2nc3ccccc3s2)o1)C(N)=O	tim10-1 inh 40 | tim10-1 confirm inactive
CC(=O)c1ccc(OC(=O)Cc2cccc3ccccc23)cc1	tim10-1 inh 46 | tim10-1 confirm 36
CN(c1ccccc1C(=O)O)S(C)(=O)=O	none (no result: PfHsp90 yeast 2)
Cc1ccnc(NC(c2cccnc2)c2ccc3cccnc3c2O)c1 (stereo not given)	SKKanGAS inh inconclusive
O=C(CC1CS(=O)(=O)CC1CC(=O)Oc1ccccc1F)Oc1ccccc1F (stereo not given)	tim10-1 inh 44.2 | tim10-1 confirm inactive
O=S(=O)(c1ccc2ccccc2c1)N1CCOCC1	none
C/C(=N\NC(=S)Nc1cccc(C)c1)c1cc2ccccc2o1	SKKanGAS inh 67, tim10-1 inh 47 | tim10-1 confirm 39
N#C/C(=C/c1ccc(N2CCCCCC2)o1)c1cccc(F)c1	tim10-1 inh 61 | tim10-1 confirm 57
Cc1ccccc1C(=O)Nc1ccc2nc3n(c(=O)c2c1)CCCC3	none
CN(C)C(=O)CSc1nnc(CCCCCNC(=O)OC(C)(C)C)o1	none (no result: PfHsp90 yeast 2)
Cc1ccc(-n2ccnc(SCC(=O)NC3CCCCC3)c2=O)cc1F	tim10-1 inh 44.0 (no result: PfHsp90 yeast 2) | tim10-1 confirm inactive
CCS(=O)(=O)N1CCN(c2ncnc3sc(C)c(C)c23)CC1	none
O=C(CCN1CCCCC1)c1ccccc1	none
Cc1ccccc1SCC(=O)Nc1cccc(C#N)c1	tim10-1 inh 44.1 | tim10-1 confirm inactive
COCCOC(=O)c1[nH]c2c(c1C)C(=O)CC(c1ccc(F)cc1)C2 (stereo not given)	none
CN(C1CCCCC1)S(=O)(=O)c1ccc(NC(=O)c2ccc(Br)o2)cc1	tim10-1 inh 52 | tim10-1 confirm 42
COC(=O)c1ccc(CSc2ncnc3sc(C)c(C)c23)o1	tim10-1 inh 46 (no result: PfHsp90 yeast 2) | tim10-1 confirm 37
CN(C(=S)NC(=O)c1ccc(Cl)cc1)C1CCCCC1	tim10-1 inh 42 | tim10-1 confirm inactive
CN(C)CCCN(C(=O)c1ccc2c(c1)OCCO2)c1nc2cc3c(cc2s1)OCO3	none
CCCN(CC(=O)Nc1ccccc1C)C(=O)/C=C/c1cccs1	none
COc1ccc(-c2oc3ccc(N4CCOCC4)cc3c2C#CC2(O)CCCCC2)cc1	SKKanGAS inh 69.2, tim10-1 inh 41.1 | tim10-1 confirm inactive
O=C(c1cc2c(s1)CCCCC2)N1CCN(c2ncccn2)CC1	tim10-1 inh 45 | tim10-1 confirm inactive
Cc1ccc(S(=O)(=O)N2CCN(C(=O)COC(=O)CCOc3ccc(C(C)(C)C)cc3)CC2)cc1	tim10-1 inh 49 | tim10-1 confirm inactive
CN(C(=O)CSc1n[nH]c(N)n1)C1CCCCC1	none (no result: SKKanGAS inh)
O=C(CSCC(=O)Nc1ccccc1)N/N=C/c1c(O)ccc2ccccc12	tim10-1 inh 42 | tim10-1 confirm inactive
CC(C)(C)NC(=O)C(c1ccc(F)cc1)N(CC1CCCO1)C(=O)CCC(=O)Nc1ccccn1 (stereo not given)	none
CC1CCCN(C(=O)CSCC(=O)Nc2nc(-c3cccs3)cs2)C1 (stereo not given)	none
CNC1CCc2cc(OC)c(OC)c(OC)c2-c2ccc(SC)c(=O)cc21 (stereo not given)	none (no result: TIM10 inh, tim23-1 inh, SKKanGAS inh, tim10-1 inh)
CC(C)OC(=O)CSc1nc2cccnc2n1C1CCCCC1	none | tim10-1 confirm inactive
COc1ccc(Nc2nc(N)nc(CSC(=S)N3CCN(c4ccccc4)CC3)n2)cc1	tim10-1 inh 41 | tim10-1 confirm inactive
CC(C)(C)c1ccc(CS(=O)(=O)CC2(O)CCN(C(=O)c3cccc(C(F)(F)F)c3)CC2)cc1	none (no result: PfHsp90 yeast 2)
Cc1cccc(NC(=S)Nc2cccc3ccccc23)c1	tim10-1 inh 45 | tim10-1 confirm inactive
Cc1ccc(C)c(NC(=S)NC(NC(=O)/C=C/c2ccccc2)C(Cl)(Cl)Cl)c1 (stereo not given)	none
Cc1csc(=N)n1-c1ccc(Cl)cc1	tim10-1 inh 48 | tim10-1 confirm inactive
CCOc1ccccc1C=NNC(=O)C(=O)NN=Cc1ccccc1OCC	none (no result: TIM10 inh, tim23-1 inh, SKKanGAS inh, tim10-1 inh)
O=C(NCCC1=CCCCC1)NC12CC3CC(CC(C3)C1)C2	tim10-1 inh 41 | tim10-1 confirm 32
COc1ccc(-c2nn(-c3ccccc3)cc2C(=O)N2CCN(C(=O)c3ccco3)CC2)cc1	none (no result: SKKanGAS inh)
O=C1N(c2ccccc2C(F)(F)F)O[C@]1(c1ccccc1)C1CCCC1	none (no result: SKKanGAS inh)
CCC(=O)NNC(=O)CCC(=O)Nc1ccccc1	none (no result: TIM10 inh, PfHsp90 yeast 2, tim23-1 inh, ATG4B inhibitor, tim10-1 inh)
CCCSc1oc(-c2ccco2)nc1S(=O)(=O)c1ccccc1	tim10-1 inh 42.8 | tim10-1 confirm inactive
CCOc1ccc(-n2ccnc(SCC(=O)Nc3ccc(OC)cc3OC)c2=O)cc1	none
CCOc1ccc(C(=O)Nc2cnn(Cc3ccc(Cl)c(Cl)c3)c2)cc1	tim10-1 inh 41 | tim10-1 confirm 35
CCOC(=O)c1cnc(-n2nc(C)cc2C)nc1NNc1ncc(-c2ccccc2)cn1	tim10-1 inh 54.2 (no result: PfHsp90 yeast 2) | tim10-1 confirm inactive
Cc1ccc(NC(=O)CSc2nnc(C3CCCCC3)n2N)cc1F	none
COc1cc2nc(N3CCN(c4cc(C)ccc4C)CC3)nc(N)c2cc1OC	tim10-1 inh 44.9 | tim10-1 confirm inactive
Cc1nn2c3ccccc3n(Cc3ccccc3)c2nc1=O	none
Cc1c(C(=O)NCC2COc3ccccc3O2)oc2ccc(S(=O)(=O)N3CCOCC3)cc12 (stereo not given)	tim10-1 inh 42.1 (no result: PfHsp90 yeast 2) | tim10-1 confirm inactive
O=c1nc(/C=C/c2ccc(-c3ccc(F)cc3)o2)cc(C(F)(F)F)[nH]1	tim10-1 inh 47.2 (no result: PfHsp90 yeast 2, ATG4B inhibitor) | tim10-1 confirm 31.0
